# Data as given in ChEMBL document CHEMBL3988442, “University of Dundee, Small-Polar-MMV Screening Library” (2021).
# About 960 (1.5%) of roughly 66,000 compounds showed an effect of 50% or more. The full list was thinned out, with strong results kept by preference.
# Tested on: Trypanosoma brucei
# Assay: Trypanosoma brucei 72 hour study
# Assay type: functional, organism-based
# Set-up: scale not given: in the data most compounds retested in dose-response had high values
smiles,measurement,setting,value
Cc1ccc(N2CC[C@H]3O[C@@H](C(=O)N4CCCCO4)CC[C@H]32)nn1.O=C(O)C(F)(F)F,Percent Effect,"30.3 µM, […]",-38.73%
Cc1cc(C(=O)N2CCc3nnc(N)cc3C2)c(C)n1-c1ccccc1,Percent Effect,10 µM,-23.32%
same,Percent Effect,"30.3 µM, […]",-29.37%
Cc1ccoc1-c1nnc(CN2CCn3c(C)nnc3C2)o1,Percent Effect,10 µM,-13.57%
same,Percent Effect,"30.3 µM, […]",-3.504%
CN(C)c1cc(C2CCCN(S(=O)(=O)c3cn[nH]c3)C2)ccn1 (centres undefined),Percent Effect,"30.3 µM, […]",-2.52%
Cc1cccc(CNc2cc(C3CCCNC3)ccn2)n1.Cl (centres undefined),Percent Effect,"30.3 µM, […]",3.917%
CCC1CN(C)c2ccccc2CN1C(=O)Nc1ccccc1OC (centres undefined),Percent Effect,"30.3 µM, […]",42.13%
CC(c1cccnc1)N(C)Cc1cc(O)c2cc(F)ccc2n1 (centres undefined),Percent Effect,"30 µM, 30.03 µM",-16.14%
Br.Cn1cc(CN2CCC(c3cc(COc4cccc(Cl)c4)[nH]n3)C2)cn1 (centres undefined),Percent Effect,"30.3 µM, […]",49.27%
O=C(O)C(F)(F)F.O=C(c1ccoc1)N1C[C@@H]2OCCN(c3ncccn3)[C@@H]2C1,Percent Effect,"30.3 µM, […]",-8.279%
Cc1cccc2[nH]c(-c3cn(C4CCNCC4)nn3)nc12,Percent Effect,"30 µM, 30.03 µM",-21.72%
Cc1ccc2[nH]c(-c3cn(C4CCNCC4)nn3)nc2c1C,Percent Effect,"30 µM, 30.03 µM",-22.65%
Cc1c(C)c(C)c2[nH]c(-c3cn(C4CCNCC4)nn3)nc2c1C,Percent Effect,"30 µM, 30.03 µM",91.25%
O=C(NCC1CC1)C1CCC2(CCN(C(=O)c3cccnc3)CC2)O1.O=C(O)C(F)(F)F (centres undefined),Percent Effect,"30.3 µM, […]",-34.45%
O=C([C@H]1C[C@@H]2CN(c3ncc(F)cn3)C[C@H]1O2)N1CCCC1,Percent Effect,"30.3 µM, […]",-1.674%
Cc1cc(Cc2ccccc2F)cc(C2CCCNC2)n1 (centres undefined),Percent Effect,"30.3 µM, […]",18.5%
Cc1cc(Cc2cccc(C(F)(F)F)c2)cc(C2CCCNC2)n1 (centres undefined),Percent Effect,"30.3 µM, […]",99.88%
Cc1cccc(Cc2cc(C)nc(C3CCCNC3)c2)c1 (centres undefined),Percent Effect,"30.3 µM, […]",100.3%
Cc1nc(C2CCCNC2)cc(N(C)CCc2ccccc2)n1 (centres undefined),Percent Effect,"30.3 µM, […]",33.93%
Cc1cc(Cc2ccc(F)cc2)cc(C2CCCNC2)n1 (centres undefined),Percent Effect,"30.3 µM, […]",51.54%
Cc1cc(Cc2ccccc2)cc(C2CCCNC2)n1 (centres undefined),Percent Effect,"30.3 µM, […]",2.708%
Cc1cc(Cc2ccccc2C)cc(C2CCCNC2)n1 (centres undefined),Percent Effect,"30.3 µM, […]",49.51%
Cc1cc(Nc2cnccn2)cc(C2CCCNC2)n1 (centres undefined),Percent Effect,"30.3 µM, […]",-9.252%
Cc1nc(NC2CCCCC2)cc(C2CCCNC2)n1.Cl (centres undefined),Percent Effect,"30.3 µM, […]",43.9%
CN1CC(=O)N(c2cnn(C)c2)CC12CCN(Cc1cccs1)C2.O=C(O)C(F)(F)F.O=C(O)C(F)(F)F (centres undefined),Percent Effect,"30 µM, 30.03 µM",-5.896%
Cc1nc(CN2C(=O)CCC23CCN(Cc2ccccn2)CC3)cs1.O=C(O)C(F)(F)F.O=C(O)C(F)(F)F,Percent Effect,"30.3 µM, […]",-6.926%
COCCN1C(=O)C[C@H]2[C@H]1CCN2Cc1ccc(OC)cc1.O=C(O)C(F)(F)F,Percent Effect,"30 µM, 30.03 µM",-19.5%
CC(C)CN1CCC(NC(=O)c2ccc(Cl)cc2Cl)CC1,Percent Effect,"30 µM, 30.03 µM",-12.53%
Cc1ncc(CNCCO)c2cc(C(=O)c3ccc(Br)cc3)oc12.Cl,Percent Effect,"30 µM, 30.03 µM",-4.371%
COCC1CN(CCc2ccc(OC)c(OC)c2)Cc2c1cnn2C (centres undefined),Percent Effect,"30.3 µM, […]",-2.73%
CCOCC1CN(CCc2ccccc2)Cc2c1cnn2C (centres undefined),Percent Effect,"30.3 µM, […]",62.26%
CCOCC1CN(CCOCc2ccccc2)Cc2c1cnn2C (centres undefined),Percent Effect,"30.3 µM, […]",-79.88%
O=C(O)C(F)(F)F.O=C1N(CC2CCCC2)CCC12CCN(c1ncc(F)cn1)CC2,Percent Effect,"30.3 µM, […]",-27.57%
Fc1ccccc1Sc1ccccc1CNC1=NCCN1.I,Percent Effect,"30 µM, 30.03 µM",6.107%
Cn1cccc1C(=O)N1C[C@@H]2C[C@@H](c3nc(C4CC4)cs3)O[C@@H]2C1.O=C(O)C(F)(F)F,Percent Effect,"30 µM, 30.03 µM",-16.96%
CC1CCCN(CCNC(=O)c2ccn(-c3ccc(F)cc3)n2)C1 (centres undefined),Percent Effect,"30.3 µM, […]",63.43%
same,Percent Effect,"10 mM, 10 mM as filed; unlikely as a test dose",1.661%
COc1ccc(-n2ccc(C(=O)NCCN3CCCCCC3)n2)cc1,Percent Effect,"30.3 µM, […]",53.03%
same,Percent Effect,"10 mM, 10 mM as filed; unlikely as a test dose",-44.94%
CC1CCCN(CCNC(=O)c2ccn(-c3ccccc3)n2)C1 (centres undefined),Percent Effect,"30 µM, 30.03 µM",26.82%
COc1ccc(-n2ccc(C(=O)NCCN3CCC(C)CC3)n2)cc1,Percent Effect,"30.3 µM, […]",26.29%
same,Percent Effect,"10 mM, 10 mM as filed; unlikely as a test dose",24.76%
COc1ccc(-n2ccc(C(=O)NCCN3CCCCC3)n2)cc1,Percent Effect,"30.3 µM, […]",-2.952%
same,Percent Effect,"10 mM, 10 mM as filed; unlikely as a test dose",-24.45%
CC1CCCN(CCNC(=O)c2ccn(-c3cccc(F)c3)n2)C1 (centres undefined),Percent Effect,"30.3 µM, […]",1.994%
same,Percent Effect,"10 mM, 10 mM as filed; unlikely as a test dose",11.39%
CCCn1[nH]cc/c1=N\C(=O)CN1CCc2cnc(C(C)C)nc2C1,Percent Effect,10 µM,-28.74%
CCc1ocnc1C(=O)N1CCOC(c2nc(C)n[nH]2)C1 (centres undefined),Percent Effect,10 µM,-27.2%
same,Percent Effect,"30.3 µM, […]",-13.47%
Cc1ccc(CN2Cc3nnn(C)c3C(COCc3ccccc3)C2)s1.O=C(O)C(F)(F)F (centres undefined),Percent Effect,"30.3 µM, […]",-18.47%
Cn1cc(-c2ncc3c(c2C(=O)O)CCN(CC2CC2)C3)cn1.O=C(O)C(F)(F)F.O=C(O)C(F)(F)F,Percent Effect,"30.3 µM, […]",-26.37%
COCCC1(CNC(=O)Nc2ccnc(C)c2)CCCC1,Percent Effect,"30 µM, 30.03 µM",5.014%
CN(C)c1ncc(I)c(C2CCCN2C)n1.Cl (centres undefined),Percent Effect,"30.3 µM, […]",-5.31%
CCc1cnc(CN(C)C2CCN(CCn3cc(C#N)cn3)C2)o1 (centres undefined),Percent Effect,"30.3 µM, […]",-0.7137%
Cl.Cn1nc(C2CCN(C(=O)Cc3ccsc3)CC2)c2cccnc21,Percent Effect,"30.3 µM, […]",16.05%
Cc1ccc(C)c(CS(=O)(=O)CC(=O)Nc2ccc(F)cc2F)c1,Percent Effect,"30.3 µM, […]",17.81%
Cc1ccc(C)c(CS(=O)(=O)CC(=O)NC(C)c2ccc(F)cc2F)c1 (centres undefined),Percent Effect,"30.3 µM, […]",56.23%
CCS(=O)(=O)CC(=O)NC(C)c1ccc(F)cc1F (centres undefined),Percent Effect,"30.3 µM, […]",-61.88%
CS(=O)(=O)NC1CCN(C(=O)c2cc3ccccc3s2)C1 (centres undefined),Percent Effect,"30.3 µM, […]",-42.34%
CCC[C@@H]1CN(C(=O)c2cnc3ccccc3c2)C[C@H]1NS(C)(=O)=O,Percent Effect,"30.3 µM, […]",-86.77%
CCC[C@@H]1CN(C(=O)c2cc3ccccc3s2)C[C@H]1NS(C)(=O)=O,Percent Effect,"30.3 µM, […]",55.32%
CNc1ncc2c(n1)CN(c1cccc(OC)c1)C2=O,Percent Effect,"30.3 µM, […]",5.042%
O=C(CN1C(=O)CCC1=O)NCCc1nc(C2CC2)cc(C(F)(F)F)n1,Percent Effect,"30 µM, 30.03 µM",-18.17%
Clc1ccc(C2(CNC3=NCCN3)CCCCC2)cc1.I,Percent Effect,"30 µM, 30.03 µM",18.91%
CC(C)C(C)N(Cc1ccccn1)Cc1ccco1 (centres undefined),Percent Effect,"30 µM, 30.03 µM",-27.64%
CC(C)C(C)N(Cc1cnc2ccccc2n1)Cc1ccco1 (centres undefined),Percent Effect,"30 µM, 30.03 µM",81.63%
CCc1ccc(CN(Cc2ccco2)C(C)C(C)C)nc1 (centres undefined),Percent Effect,"30 µM, 30.03 µM",-19.36%
CCc1c(C)nc(N)nc1N1CCCC(c2nc(CCOC)no2)C1 (centres undefined),Percent Effect,"30 µM, 30.03 µM",-46.14%
C[C@@H]1CN(Cc2cccc(F)c2)C[C@]12CCN(Cc1cccnc1)C2=O.O=C(O)C(F)(F)F.O=C(O)C(F)(F)F,Percent Effect,"30.3 µM, […]",-74.2%
CCc1nnc2n1CCN(Cc1ncc(-c3ccc(Cl)cc3)o1)C2,Percent Effect,"30.3 µM, […]",-0.05411%
Cc1cc(C[C@@H]2CCC[C@H]2NCc2ccccc2C)on1.O=C(O)CC(O)(CC(=O)O)C(=O)O,Percent Effect,"30.3 µM, […]",-2.54%
CCCOc1ccccc1CN[C@@H]1CCC[C@H]1Cc1cc(C)no1.O=C(O)CC(O)(CC(=O)O)C(=O)O,Percent Effect,"30.3 µM, […]",97.97%
Cc1cc(C[C@@H]2CCC[C@H]2NCc2ccccc2F)on1.O=C(O)CC(O)(CC(=O)O)C(=O)O,Percent Effect,"30.3 µM, […]",34.89%
NC(=O)Cn1cc(NC(=O)NCCN2CCc3ccccc3C2)cn1,Percent Effect,10 µM,-24.97%
O=C(NC[C@H]1CCCC[C@H]1O)c1ccc2nc(-c3ccco3)[nH]c2c1,Percent Effect,"30.3 µM, […]",17.46%
same,Percent Effect,"10 mM, 10 mM as filed; unlikely as a test dose",-68.89%
O=C(NC[C@H]1CCCC[C@H]1O)c1cccc2[nH]c(-c3cccs3)nc12,Percent Effect,"30.3 µM, […]",101.4%
same,Percent Effect,"10 mM, 10 mM as filed; unlikely as a test dose",77.67%
O=C(NC[C@H]1CCCC[C@H]1O)c1cccc2[nH]c(-c3ccco3)nc12,Percent Effect,"30.3 µM, […]",13.65%
same,Percent Effect,"10 mM, 10 mM as filed; unlikely as a test dose",-65.92%
Cc1ccc(CN2C[C@@H](OCc3csc(C)n3)[C@H]3COC[C@H]32)s1.O=C(O)C(F)(F)F,Percent Effect,"30 µM, 30.03 µM",-8.753%
COc1ccc(CNC2CCc3ncnn3C2)cc1OCC1CC1 (centres undefined),Percent Effect,"30 µM, 30.03 µM",-28.92%
Cc1occc1-c1nc(NC2CCCC2)ncc1-c1ccccn1,Percent Effect,"30.3 µM, […]",66.93%
Cc1cc(-c2cnc(NC3CC3)nc2-c2ccoc2C)on1,Percent Effect,"30.3 µM, […]",6.625%
Cc1cc(-c2cnc(NC3CC3)nc2-c2ccc(C)o2)on1,Percent Effect,"30 µM, 30.03 µM",25.68%
Cc1cc(-c2cnc(NC3CCCC3)nc2-c2ccoc2)on1,Percent Effect,"30.3 µM, […]",19.37%
Cc1cc(-c2cnc(NC3CCCC3)nc2-c2ccc(C)o2)on1,Percent Effect,"30.3 µM, […]",59.7%
Cc1cc(-c2cnc(NC3CCCCC3)nc2-c2ccco2)on1,Percent Effect,"30.3 µM, […]",43.12%
Cc1cc(-c2cnc(NC3CCCC3)nc2-c2ccoc2C)on1,Percent Effect,"30.3 µM, […]",30.38%
Cc1cc(-c2cnc(NC3CC3)nc2-c2ccco2)on1,Percent Effect,"30.3 µM, […]",20.38%
Cc1cc(-c2cnc(NC3CCCC3)nc2-c2ccco2)on1,Percent Effect,"30.3 µM, […]",60.69%
CN(Cc1ccc2c(c1)OCCO2)Cc1nc2c(cnn2C)c(=O)[nH]1,Percent Effect,"30.3 µM, […]",4.999%
CS(=O)(=O)N1CCO[C@@H]2CCN(Cc3ccncc3)CC[C@H]21.O=C(O)C(F)(F)F.O=C(O)C(F)(F)F,Percent Effect,"30.3 µM, […]",-50.12%
COc1ccc(Cl)cc1S(=O)(=O)N1C[C@@H]2CC[C@H](C1)N(C)C2=O,Percent Effect,"30 µM, 30.03 µM",12.03%
O=C(O)C(F)(F)F.O=c1ccc2c(n1CC1CCOCC1)CCN(Cc1ccoc1)CC2,Percent Effect,"30 µM, 30.03 µM",-13.76%
COCCNC(=O)[C@H]1CN(Cc2cccs2)C[C@H]2OCC[C@@H]12.O=C(O)C(F)(F)F,Percent Effect,"30 µM, 30.03 µM",-47.27%
Cc1ccc(CN2C[C@@H]3CCCO[C@@H]3[C@H](N(C)Cc3ccco3)C2)s1.O=C(O)C(F)(F)F.O=C(O)C(F)(F)F,Percent Effect,"30 µM, 30.03 µM",26.16%
COCCN1CCOCC12CCN(c1cnccn1)CC2.O=C(O)C(F)(F)F,Percent Effect,"30.3 µM, […]",-82.27%
Cn1c(C2CC2)nc2c1CCN(CCOc1cccc(F)c1)C2,Percent Effect,"30.3 µM, […]",33.25%
same,Percent Effect,"10 mM, 10 mM as filed; unlikely as a test dose",-49.38%
Cn1c(C2CC2)nc2c1CCN(CCOc1ccc(C#N)cc1)C2,Percent Effect,"30 µM, 30.03 µM",41.84%
Cn1c(C2CC2)nc2c1CCN(CCOc1ccccc1C#N)C2,Percent Effect,"30.3 µM, […]",73.03%
same,Percent Effect,"10 mM, 10 mM as filed; unlikely as a test dose",81.28%
